Screen size: about 5,500 compounds; about 2,000 (36%) were called active. Roughly 18% stayed inconclusive and do not appear here. No stated cut-off is given here; in the data, active means normalized growth mostly below about 0.91 (no sharp cut-off); inconclusive means no clear call, values can overlap the other calls; inactive means mostly above about 0.92. Some of the results follow.
Experiment: chemical genetic growth profiling, strain panel (AID 1159580);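 further: tested at 20 µM; growth read once vehicle control cultures reached saturation at 30 °C; 1 = growth at the plate median or of vehicle wells; lower values mean less growth of the strain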
Conditions: S. cerevisiae deletion strains, growth OD

Measured: normalized growth

CCN1CCc2nc(N)oc2CC1
inactive: locus YAL013W, strain DEP1, active compounds read low 1.03 | locus YAL040C, strain CLN3, active compounds read low 0.981 | locus YCL061C, strain MRC1 (second series), active compounds read low 1 | locus YDR363W, strain ESC2, active compounds read low 1.03 | locus YER002W, strain NOP16, active compounds read low 0.993 | locus YMR263W, strain SAP30, active compounds read low 1 | locus YNL175C, strain NOP13, active compounds read low 1.01 | locus YNL197C, strain WHI3, active compounds read low 1.02 | locus YNL224C, strain SQS1, active compounds read low 0.995 | locus YOR083W, strain WHI5 (second series), active compounds read low 0.999 | locus YPL241C, strain CIN2, active compounds read low 0.998

CCCCCCCCCCCCCCCC(=O)OCC(O)[C@H]1OC(=O)C(O)=C1O (some centres undefined)
active: locus YHR030C, strain SLT2, active compounds read low 0.804 | locus YHR079C, strain IRE1, active compounds read low 0.83 | locus YJL095W, strain BCK1, active compounds read low 0.823 | locus YJR066W, strain TOR1, active compounds read low 0.777 | locus YLR113W, strain HOG1, active compounds read low 0.724 | locus YNL183C, strain NPR1, active compounds read low 0.703 | locus YOR231W, strain MKK1, active compounds read low 0.834 | locus YPL256C, strain CLN2, active compounds read low 0.763

Source: PubChem BioAssay AID1159580 (chemical genetic matrix, 2015)
